CASP6 VEID inh: inhibitors of human caspase-6. P55212. inhibition, % at 12.5 µM. purified caspase-6, Z-VEID-R110 cleavage fluorescence. 350,000 tested, 0.53% active;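 active = mean inhibition across replicates at least about 35%, with every replicate also reaching that limit, limit read from the data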;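 also: 0% = median of neutral control wells and 100% = no fluorescence left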
NSD2 inh: NSD2 (human) methyltransferase inhibition; NSD2 peptide methylation, AlphaScreen, 120 min; 310,000 tested, 0.54% active; inhibition, % at 12.5 µM; O96028; AID 743445; in the data active = inhibition above about 50%
rRNA inh HTS: inhibits bacterial ribosomal RNA function over humanized ribosomes; E. coli WT GFP vs humanized-ribosome RFP mutants, fluorescence, 24 h; active compounds read low; DMSO median 0, no signal -100; GFP signal change (wild-type ribosome), % (test concentration not listed); 350,000 tested, 1.6% active;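 active = significant combined selectivity score with lowered wild-type GFP, culture density cut under 30%, mutant RFP and density less affected; inactive = any of these conditions unmet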
AF4-AF9 inh: MLL-AF4/AF9 protein interaction inhibition | AlphaScreen, biotin-AF4 peptide binding to FLAG-AF9 | 350,000 tested, 0.47% active | inhibition, % at 10 µM | P42568 | AID 651704;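 active = every replicate reaching a set inhibition limit, whatever the replicate mean, cut at about 25% in these data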;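 also: 0% = plate neutral control median and 100% = total signal loss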
RAD52 inh: blocks human RAD52 DNA annealing | P43351 | recombinant RAD52 DNA annealing, FRET fluorescence | inhibition, % at 18.7 µM | 360,000 tested, 0.46% active | AID 651710;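 active = every replicate showing at least 50% inhibition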
Target sequence (P43351 whole entry, looked up): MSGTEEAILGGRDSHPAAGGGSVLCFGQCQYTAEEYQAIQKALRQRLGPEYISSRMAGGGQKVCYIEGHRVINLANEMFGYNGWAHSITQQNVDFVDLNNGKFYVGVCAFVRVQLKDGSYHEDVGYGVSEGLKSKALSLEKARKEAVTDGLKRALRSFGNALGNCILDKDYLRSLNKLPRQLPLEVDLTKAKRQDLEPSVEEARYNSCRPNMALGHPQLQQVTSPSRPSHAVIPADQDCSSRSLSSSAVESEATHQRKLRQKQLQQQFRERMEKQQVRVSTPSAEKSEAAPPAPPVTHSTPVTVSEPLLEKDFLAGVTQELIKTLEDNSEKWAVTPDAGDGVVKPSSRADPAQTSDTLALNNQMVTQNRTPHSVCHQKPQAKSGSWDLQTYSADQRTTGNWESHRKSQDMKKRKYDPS
An asterisk follows results filed as active; i = inactive; . = no result shown; ! = not confirmed by another sample. Rows were chosen to be rich in hits. Some 2.5% of all compounds tested hit in one or more screens of this group.

SMILES	CASP6 VEID inh	NSD2 inh	rRNA inh HTS	AF4-AF9 inh	RAD52 inh
O=C(Nc1ccccc1C(=O)O)/C(=C/c1ccc(Cl)cc1Cl)NC(=O)c1ccco1	2	-1	-32*	-1	-1
C[C@H](CO)N1C[C@H](C)[C@@H](CN(C)S(=O)(=O)c2ccc(F)cc2)Oc2ncc(-c3ccncc3)cc2C1=O	-1	.	-4	-3	-2
CC(C)NC(=O)N(C)C[C@@H]1OCCCC[C@@H](C)Oc2ccc(NC(=O)CCC(F)(F)F)cc2C(=O)N([C@@H](C)CO)C[C@@H]1C	7	.	4	-1	-17
CCOc1ccc(NC2=CC(=O)C(=O)c3ccccc32)cc1	1	18	-35	2	-3
O=C1Oc2ccccc2C(=O)/C1=C/N1CCN(c2ccccc2F)CC1	0	6	-30*	-2	-34
Cc1ccc(C)c(Nc2cc(C(=O)NCc3cccnc3)c3ccccc3n2)c1	-1	-5	-26*	4	-24
COCCNC(=O)C[C@@H]1CC[C@H](NS(=O)(=O)c2ccc(C)cc2)[C@H](CO)O1	1	.	2	-1	0
Cc1cccc(OCCN2C(=O)C(=O)c3cc(C)ccc32)c1	8	6	-45	.	-15
N#C[C@@H]1[C@H](c2ccc(-c3cccc(F)c3)cc2)[C@H](CO)N1C(=O)CN1CCOCC1	0	.	-3	0	-22
Cc1nc(N2CCCCC2)c(C#N)c(C)c1[N+](=O)[O-]	3	1	-33*	-2	11
O=C(CN1CCCC1)Nc1ccccc1Sc1ccc(Cl)cc1	-2	0	-42*	3	-2
Cc1cc(N/C=C/C(=O)c2cccs2)ccc1F	27	1	7	4	-1
CCCCNC(=O)CCn1ccc2cc(S(=O)(=O)N3CCCC3)ccc21	2	3	5	-3	11
O=C(Nc1ccccc1)N1CC(=O)N2[C@H](CO)[C@H](c3ccc(-c4ccc(F)cc4)cc3)[C@H]2C1	.	.	-1	.	.
O=c1nc2s/c(=C\c3ccc(-c4ccccc4[N+](=O)[O-])o3)c(=O)n2nc1-c1ccccc1	39*	6	1	4	-43
COc1ccc(-n2cccc2/C=C2\C(=N)N3N=C(c4ccco4)SC3=NC2=O)cc1	7	18	-23*	-1	-133
O=C(CCN1C(=O)/C(=C\C=C\c2ccccc2)SC1=S)Nc1ccccc1C(=O)O	45*	31	-6	2	-55
CN(C)CCCN(C(=O)CCc1ccccc1)c1nc2ccc(Br)cc2s1	-3	10	-57	26*	41
O=C(CSc1nc2ccccc2o1)N/N=C/c1ccccc1	.	-2	.	.	.
COc1ccc(OC)c(S(=O)(=O)Nc2cccc3ccccc23)c1	2	-1	-25*	0	-2
CC(/C=C/c1ccco1)=N\NC(=O)c1cc(Cl)ccc1O	52*	5	.	-2	-19
CCn1cc(CNC(=S)Nc2cccc3ccccc23)cn1	53*	0	-17	2	-17
O=C1OC(c2ccccc2)=N/C1=C\C=C\c1ccco1	56*	2	21	0	-31
Cc1noc(C)c1C(=O)NCCCc1ccccc1	.	-10	.	.	.
COc1ccc(CC(=O)O/N=C(\N)c2ccc(OC)cc2)cc1	-3	-7	-19*	-4	-4
SMILES	CASP6 VEID inh	NSD2 inh	rRNA inh HTS	AF4-AF9 inh	RAD52 inh
O=C(NC(=S)Nc1ccccc1C(=O)O)c1cncc(Br)c1	1	-3	8	-5	-22
COc1ccc2c3c(n(C)c2c1)[C@@H](CO)NCC31CCN(S(=O)(=O)c2cccc(C)c2)CC1	3	.	-48	27*	54*
N#Cc1c(-c2ccccc2)nc(SCC(=O)Nc2ccccc2)[nH]c1=O	.	-2	.	.	.
O=C(C1CCCCC1)N1C[C@@H]2N[C@H](C1)C2c1ccc(-c2ccccc2F)cc1 (some centres undefined)	1	.	-56	-7	57*!
Cc1ccc(NC(=O)CN2C(=O)S/C(=C\c3cc(C)n(-c4cccc(C(=O)O)c4)c3C)C2=O)cc1	39*	-6	-18	0	-25
Cc1ccc(NC(=O)C2=COCCO2)cc1S(=O)(=O)N1CCOCC1	2	10	6	2	-11
CCCCC/C=C\C/C=C\C/C=C\CCCCC(=O)O	40*	.	.	-4	-32
Cc1noc(C)c1NC(=O)Nc1ccc2c(c1)C(=O)N([C@H](C)CO)C[C@@H](C)[C@@H](CN(C)Cc1ccc(Cl)c(Cl)c1)O2	1	.	-2	2	21
C[C@@H]1CN([C@H](C)CO)C(=O)c2cccc(NC(=O)Nc3ccc4c(c3)OCO4)c2O[C@@H]1CN(C)Cc1ccc(Oc2ccccc2)cc1	-1	.	-10	4	3
C[C@H]1CCCCO[C@H](CN(C)C(=O)Nc2ccc3c(c2)OCO3)[C@@H](C)CN([C@@H](C)CO)C(=O)c2cc(NS(=O)(=O)c3ccc(F)cc3)ccc2O1	.	.	-1	.	.
Cc1ccc(-c2ccc(C3[C@@H]4CN(Cc5cccc(F)c5)C[C@H]3N4)cc2)cc1 (some centres undefined)	-1	.	-55	7	54*
C/C(CC(=O)NCCCN1CCOCC1)=N\NC(=O)COc1ccc(C)cc1	-21	-1	7	-1	-23
CCCc1cc(=O)[nH]c(Nc2ccc3c(c2)OCCO3)n1	1	-4	-16*	-1	-12
CN(CC(=O)Nc1ccccc1Cl)C(=O)COC(=O)c1nc(Cl)c(Cl)c(Cl)c1Cl	1	3	-18*	0	-35
C/C=C/c1ccc2c(c1)O[C@@H](CN(C)Cc1ccncc1)[C@@H](C)CN([C@H](C)CO)S2(=O)=O	1	.	-9	-5	6
C[C@H]1CN([C@@H](C)CO)C(=O)c2ccccc2-c2ccccc2CO[C@H]1CN(C)Cc1ccc2c(c1)OCCN2C	1	.	1	34*	1
O=C1O[C@@H](c2ccccc2)[C@@H](c2ccccc2)N2[C@@H](c3ccc(OCCO)cc3)[C@]3(C(=O)Nc4ccc(C#CCCO)cc43)[C@@H](C(=O)N3CCN(c4ncccn4)CC3)[C@H]12	1	.	.	1	52*
CC(=NNC(=S)Nc1ccc(C)cc1)c1ccccn1	40*	21	-9	5	-32
CC(=O)N(C)C[C@H]1Oc2c(NS(C)(=O)=O)cccc2C(=O)N(C)C[C@H]1C	.	.	0	.	.
O=C1c2ccccc2S(=O)(=O)c2cc(N3CCC(C(=O)N4CCCCC4)CC3)ccc21	0	.	-21*	-7	i
Cc1nnn(-c2nonc2N)c1C(=O)NNC(=O)c1ccc(Cl)c(Cl)c1	0	1	-26*	-1	-20
COC(=O)C1=CO[C@@H](O[C@@H]2OC(CO)[C@@H](O)[C@@H](O)[C@@H]2O)C2C1CC[C@]2(C)O (some centres undefined)	1	.	.	0	-13
COc1ccc2c3c([nH]c2c1)[C@@H](CO)NCC31CCN(C(=O)Nc2ccccc2F)CC1	.	.	-1	10	68*
